Experimental data published in PubChem BioAssay (Tox21).
Calls of active or inactive are those of the source. The call rests on the fitted dose curve; in most records, active means well fitted inhibition curve with a large enough effect in the repeat runs (not every such curve was filed as active); inconclusive means weak or mixed curves; inactive means flat fitted curve, though single readings scatter.

molecular target: Thyrotropin-releasing hormone receptor (Homo sapiens) (UniProt P34981); test: qHTS assay to identify small molecule antagonists of the thyrotropin-releasing hormone receptor (TRHR) signaling pathway (AID 1346877); conditions: TRHR-HEK293, TRH-induced calcium fluorescence, antagonist mode; series mostly up to 51.3 µM
Text: National Center for Advancing Translational Sciences [NCATS]
NIH Chemical Genomics Center [NCGC]
U.S. Environmental Protection Agency [EPA]
National Institutes of Environmental Health Sciences [NIEHS]
National Toxicology Program [NTP]
U.S. Food and Drug Administration [FDA]
Thyrotropin-releasing hormone (TRH) receptor (TRHR) is a G-protein-coupled receptor which binds the tripeptide thyrotropin releasing hormone. TRHR is found in the brain and, when bound by TRH, acts (through phospholipase C) to increase intracellular inositol trisphosphate. It plays a crucial role in the anterior pituitary where it controls the synthesis and secretion of thyroid stimulating hormone and prolactin. The TRHR-Hek293 assay is a cell-based assay, and it has the potential to screen G protein-coupled receptors. A compound/drug can either activate (agonist) or suppress (antagonist) GPCRs that can be monitored by levels of intracellular calcium. In this assay, the Tox21 10K compound library was screened to identify potential TRHR antagonists.
Tox21 Assay Protocol Summary:
The TRHR-Hek293 cells were dispensed at 1500cells/4uL/well in 1536-well black-clear bottom plates using a Multidrop dispenser. After the assay plates were incubated at a 37 C/5% CO2 incubator for 18 hours, 4 uL of Dye-Loading Solution was added to each well. The plates were incubated at 37 C for 2 hours. For agonist mode, 23 nL of compounds dissolved in DMSO, positive controls or DMSO only was transferred to the assay plate by a pin tool. The fluorescence intensity in the plates was measured using FDSS 7000EX kinetic plate reader for 3 min at 1 sec intervals. For antagonist mode, 23 nL of compounds dissolved in DMSO, positive controls or DMSO only was transferred to the assay plate by a pin tool. After 5 min incubation at room temperature, 1 uL of TRH was added on the top of the cell/compound mixtures to achieve a final agonist concentration of 1 nM. The fluorescence intensity in the plates was measured using FDSS 7000EX kinetic plate reader for 3 min at 1 sec intervals. Each test compound was measured at 15 concentrations and in triplicates.

Chain of Thyrotropin-releasing hormone receptor (Homo sapiens) (P34981 whole entry, looked up): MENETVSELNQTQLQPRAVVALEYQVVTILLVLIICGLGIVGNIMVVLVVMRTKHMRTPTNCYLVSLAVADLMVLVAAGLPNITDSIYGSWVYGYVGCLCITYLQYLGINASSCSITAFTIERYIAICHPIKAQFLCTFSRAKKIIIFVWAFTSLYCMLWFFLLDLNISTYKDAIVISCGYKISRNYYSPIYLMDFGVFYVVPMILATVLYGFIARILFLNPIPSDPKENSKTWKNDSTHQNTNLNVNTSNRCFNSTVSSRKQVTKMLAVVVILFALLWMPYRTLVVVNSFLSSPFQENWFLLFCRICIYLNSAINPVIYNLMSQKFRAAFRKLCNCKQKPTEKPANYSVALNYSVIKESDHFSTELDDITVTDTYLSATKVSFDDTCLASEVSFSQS

Compound	outcome
OCc1ccco1	inactive
Sc1ccccc1	inactive
Cc1cc(O)ccc1Cl	inactive
CNC(=O)O/N=C/C(C)(C)S(C)=O (stereo not given)	inactive
c1ccc2c(c1)CCCC2	inactive
ClCCOCCCl	inactive
COS(=O)(=O)OC	inactive
O=C(O)Cc1ccccc1	inactive
COC(C)(C)CCCC(C)C/C=C/C(C)=C/C(=O)OC(C)C (stereo not given)	inactive
CC(C)CCCCCCOC(=O)c1ccccc1C(=O)OCCCCCCC(C)C	inactive
CCCOC(=O)c1ccccc1C(=O)OCCC	inactive
Oc1c(Br)cc(Br)cc1Br	inactive
Nc1ccc(N)cc1	inactive
CSc1nnc(C(C)(C)C)c(=O)n1N	inactive
CCOP(=S)(OCC)Oc1ccc([N+](=O)[O-])cc1	inactive
Cc1cccc(N)c1	inactive
CC(C)c1cccc(C(C)C)c1O	inactive
Nc1cc(Cl)cc(Cl)c1	inactive
CCOC(=O)CC(SP(=O)(OC)OC)C(=O)OCC (stereo not given)	inactive
CCOP(=S)(OCC)Oc1cc(C)nc(C(C)C)n1	inactive

Compound	outcome
Cc1ccc(N=C=O)cc1N=C=O	inactive
COc1nc(NC(C)C)nc(NC(C)C)n1	inactive
O=[N+]([O-])c1ccc(Cl)cc1	inactive
COP(=S)(OC)Oc1ccc(SC)c(C)c1	inactive
N#Cc1cccc(C#N)c1	inactive
CC(C)(C)C(=O)CCl	inactive
COP(=S)(OC)SCN1C(=O)c2ccccc2C1=O	inactive
N#CN=C(N)N	inactive
Cc1cccc(C)c1NC(=O)CN1CCCC1=O	inactive
O=C(O)C(Br)Br	inactive
O=C(O)CCCc1ccc(N(CCCl)CCCl)cc1	inactive
Cc1cccc(N)c1C	inactive
Cl/C=C/Cl	inactive
CNCC(O)c1ccc(O)cc1 (stereo not given)	inactive
CCCCC(CC)C(=O)Cl (stereo not given)	inactive
CN(C)CCC#N	inactive
O=P1(NCCCl)OCCCN1CCCl (stereo not given)	inactive
O=C(O)c1cc(Oc2ccc(C(F)(F)F)cc2Cl)ccc1[N+](=O)[O-]	inactive
Nc1nc(N)nc(NC2CC2)n1	inactive
FC(F)(F)c1ccc(Cl)cc1	inactive
